Assay outcomes from PubChem.
A549 viability = A549 cytotoxicity, counter-screen for Nrf2 inhibitors; A549 ARE-Fluc cells, CellTiter-Fluor viability, 18-24 h; Potency, µM (titrated, usually from 46 µM), for inactives: at the highest dose activity change, negative = cytotoxicity, hits mostly inhibitors; 390,000 compounds, 0.16% hits; AID 504648; further: potency means the concentration at half of the fitted maximal effect
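A549 ARE-Fluc cells in 5% FBS OPTI-MEM, 5000 cells/well, rested 2 h then exposed to compounds in concentration-response for 18-24 h at 37 °C. Viability by CellTiter-Fluor fluorescence (Ex 405/Em 525) after 30 min; luciferase luminescence (BugLite, 15 min, RT) read afterwards.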
KB-3-1 tox = kills parental KB-3-1 adenocarcinoma cells | KB-3-1 viability, CellTiter-Glo ATP luminescence, 72 h | Potency, µM (series often up to 46.1 µM), usual class: cytotoxic | 400,000 compounds, 1.4% hits | AID 1347075; further: potency means the concentration at half of the fitted maximal effect; nearly all actives have a fitted effect of over 60% in size
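Viability of parental KB-3-1 cells, measured by CellTiter-Glo luminescence, followed a 72 h incubation at 37 °C with pinned compounds in phenol-red-free DMEM containing 10% FBS.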
Nrf2 block = blocks Nrf2 signaling | A549 ARE-Fluc reporter, luciferase luminescence, 18-24 h | Potency, µM (titrated, usually from 46 µM), without a hit: at the top dose activity change, negative = inhibition, usual class: inhibitors | 360,000 compounds, 2.1% hits; further: potency means the concentration at half of the fitted maximal effect; nearly all actives have a fitted effect of over 60% in size
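In this cell-based qHTS, ARE-driven firefly luciferase in A549 cells reports Nrf2 activity; the luminescent signal after BugLite lysis is the measured value, with a prior CellTiter-Fluor read for cell health.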
PI4K2A inh = PI4K2A (human) kinase inhibition. Q9BTU6. purified PI4K2A, ADP-Glo luminescence, 1 h; stronger effect = lower value. activity change, negative = inhibition, % at 76.9 µM. 420,000 compounds, 0.13% hits. AID 1346378; in the data active means activity change below about -50%; inconclusive means mostly about -30% to -49%;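 further: -100% = wells without enzyme as full effect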
Target sequence (Q9BTU6 whole entry, looked up): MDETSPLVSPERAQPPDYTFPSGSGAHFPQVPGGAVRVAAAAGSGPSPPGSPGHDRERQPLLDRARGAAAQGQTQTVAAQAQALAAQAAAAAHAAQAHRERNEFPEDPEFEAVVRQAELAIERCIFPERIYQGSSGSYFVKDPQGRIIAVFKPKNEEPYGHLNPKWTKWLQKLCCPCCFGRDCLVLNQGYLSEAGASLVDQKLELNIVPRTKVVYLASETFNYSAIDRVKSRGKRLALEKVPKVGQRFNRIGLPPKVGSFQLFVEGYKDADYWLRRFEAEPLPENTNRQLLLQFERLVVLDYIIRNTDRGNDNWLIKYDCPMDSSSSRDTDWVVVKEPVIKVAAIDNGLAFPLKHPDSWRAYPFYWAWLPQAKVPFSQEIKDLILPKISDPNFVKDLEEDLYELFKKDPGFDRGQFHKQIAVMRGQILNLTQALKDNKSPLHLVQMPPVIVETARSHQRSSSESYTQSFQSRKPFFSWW
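ADP-Glo luminescence measured ADP generated by PI4K2A enzyme (4 ug/mL before mixing) with 1.2 mM PI substrate (pre-mix) and 300 microM ATP (pre-mix). Tris pH7.5 buffer with MgCl2, Triton X-100; 1 h reaction at ambient temperature.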
Giardia kill = kills Giardia lamblia | Giardia lamblia trophozoite viability | activity change, % at 7.66 µM, hits read low | 340,000 compounds, 0.15% hits | AID 540267; in the data active means activity change below about -80%; inconclusive means between about -30% and that limit;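 further: parasites exposed to compound for two days anaerobically before the ATP read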
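Media and compound were dispensed first, then trophozoites at 100 cells/well; plates sat 48 hrs at 37 deg C without oxygen before ATP luminescence reagent was added and read after 15-30 min at room temperature.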
KB-V1 MDR tox = kills drug-selected multidrug resistant KB-V1 cells | 400,000 compounds, 3.4% hits | Potency, µM (doses to about 46.1 µM), usual class: cytotoxic | KB-V1 MDR cells viability, CellTiter-Glo, 72 h; further: potency means the concentration at half of the fitted maximal effect; nearly all actives have a fitted effect of over 60% in size
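Following 72 h at 37 degrees C with compound, KB-V1 cell viability was read by CellTiter-Glo luminescence, medium being phenol-red-free DMEM plus 10% FBS; concentration-response parameters came from normalized, curve-fitted qHTS data.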
* = called active by the depositor; i = inactive; ? = inconclusive; · = no result shown; [ ] = remark or other dose. Most compounds without a hit are left out; they make up all but 5.7% or so of the library. Unless noted, the call rests on the fitted dose curve; in most records, active means well fitted curve in the direction sought with a large enough effect; inconclusive means small, poorly fitted or top-dose-only effect, or another doubt; inactive means no such curve, though single readings can be large; an effect the other way counts as inactive or inconclusive. Unless noted, on the % scale 0 is the no-effect control and ±100 the full control effect.

SMILES | A549 viability | KB-3-1 tox | Nrf2 block | PI4K2A inh | Giardia kill | KB-V1 MDR tox
CC(c1ccccc1)n1cc(C(=O)NCCCN2CCCC2)nn1 (configuration not stated) | · | · | · | 1.7 | · | ·
CCOC(=O)CSc1nc2c(sc(=S)n2Cc2ccco2)c(=O)n1-c1ccccc1 | -4.0% | i | · | 0.8 | 2.1 | i
c1ccc2c(c1)oc1c(Nc3ccc(CN4CCOCC4)cc3)ncnc12 | -18.1% | ? | ? | -6.7 | -17.1 | 18.4µM*
Cc1ccc[n+](C(C(=S)NCc2ccco2)=C([O-])c2ccccc2Cl)c1 | -5.8% | i | -1.7% | -5.0 | 7.1 | 20.6µM*
COC(=O)c1ccc(-n2c(/C=C\c3cccc(Br)c3)nc3ccccc3c2=O)cc1 | -2.2% | 13µM* | · | 0.9 | · | ?
O=C(Nc1ccccc1-c1ccccc1)C1CCCN(c2ncccn2)C1 (configuration not stated) | -1.9% | i | -7.1% | 3.6 | 25.6 | 20.6µM*
COC(=O)CSC1=C(C#N)C(c2ccc(C)o2)CC(=O)N1 (configuration not stated) | -14.6% | 18.4µM* | ? | -6.2 | 20.8 | ?
CCn1c(=O)n(CC)c2cc(S(=O)(=O)N3CCc4ccccc43)ccc21 | 6.3% | ? | ? | -4.4 | 19.4 | 2.31µM*
Cc1ccccc1CN1CCN(c2ccc(S(=O)(=O)N3CCCC3)cn2)CC1 | -17.3% | ? | ? | 8.2 | 7.7 | 9.2µM*
CCOC(=O)CC(=O)CSc1ccc2nnc(-c3cccc(F)c3)n2n1 | -2.4% | i | ? | 2.3 | -4.7 | i
COc1ccccc1-c1nnc(NC(=O)c2ccc(S(=O)(=O)N(C)Cc3ccccc3)cc2)o1 | -18.2% | ? | 5.8µM* | 3.3 | -3.6 | 5.17µM*
CCOc1ccc(N(CC)C(=O)CCNC(=O)Cn2ccc3ccccc3c2=O)cc1 | -0.2% | i | 13.6% | 3.6 | -4.5 | 23.1µM*
CC1CN(C(=O)/C=C/c2ccc([N+](=O)[O-])s2)CC(C)O1 (configuration not stated) | -15.0% | ? | 17.3% | -0.4 | ? | 8.2µM*
O=C(N1CCC(Cc2ccccc2)CC1)n1ncc(C(O)(c2ccccc2)c2ccccc2)n1 | · | · | · | 0.6 | · | ·
Cc1nn(CC(=O)N2CCN(c3ccccc3)CC2)c(=O)c2cc3cc(F)ccc3n12 | -1.3% | i | 8.4% | -0.2 | · | ?
CCOC(=O)c1[nH]c(C)c(C(=O)N2CCOCC2)c1C | -9.9% | i | -15.5% | 1.2 | 11.6 | i
O=C(Nc1ccc(C(=O)N2CCOCC2)cc1)c1cccc(Br)c1 | -17.2% | i | -7.5% | 0.0 | -6.0 | i
Cc1cc2oc(=O)cc(CN3CCN(S(=O)(=O)/C=C/c4ccccc4)CC3)c2cc1C | -9.5% | i | -24.7% | 0.7 | 0.6 | 2.59µM*
CC(=O)Nc1ncc([N+](=O)[O-])s1 | · | · | · | 1.3 | · | ·
C[C@]12CC[C@@H]3c4cc(O)c(O)cc4CC[C@H]3[C@@H]1CC[C@@H]2O | -13.1% | 6.51µM* | -2.2% | -2.5 | 12.8 | 13µM*
Cc1ccc2[nH]c(-c3ccccc3)cc(=O)c2c1 | -11.5% | 0.291µM* | ? | 2.2 | ? | ?
Cc1ccc(OCc2ccc(C(=O)NN)o2)c([N+](=O)[O-])c1 | -1.7% | i | 14.4% | -3.3 | 2.7 | i
CCC(=O)N1CCc2cc(S(=O)(=O)NCCC(=O)N3CCN(c4cccc(C)c4)C(C)C3)ccc21 (configuration not stated) | 1.7% | i | 18.4µM* | 2.6 | 1.7 | i
CO/N=C/C(=N\Nc1ccc(OC)cc1)C(=O)c1ccc(OC)cc1 | -13.3% | ? | ? | -4.5 | -4.6 | 11.6µM*
Cc1ccc(CSc2nc3cccnc3n2Cc2nc(-c3ccccc3F)oc2C)cc1 | -21.2% | · | ? | -3.9 | · | ·
SMILES | A549 viability | KB-3-1 tox | Nrf2 block | PI4K2A inh | Giardia kill | KB-V1 MDR tox
COc1ccc(-c2cc(C(=O)Nc3c(C)nn(Cc4ccc(Cl)cc4)c3C)no2)cc1 | ? | i | ? | 4.6 | 13.2 | ?
NS(=O)(=O)c1ccc(N2N=C(c3ccccc3)CC2c2ccccc2Cl)cc1 (configuration not stated) | ? | i | 20.6µM* | 2.1 | -20.1 | i
O=c1c2cnn(-c3ccc(Cl)cc3)c2ncn1Cc1ccc(Cl)cc1Cl | -1.7% | · | 15.5% | -1.6 | · | ·
CCN(CC)c1ccc(/C=N\NC(=O)c2cccc3cc[nH]c23)cc1 | -22.0% | 23.1µM* | 1.4% | -0.5 | 3.3 | 13µM*
COC(=O)[C@]12C[C@H](CC(=O)NCCCCc3ccccc3)C(=O)N(Cc3ccc(Cl)cc3Cl)C1=C[C@H](C(C)(C)C)O[C@@H]2C | · | · | · | -0.5 | · | ·
CC(=O)OCCC(CC(C)C)NC(=O)[C@H](CC(C)C)NC(=O)OCc1ccccc1 (some centres not stated) | · | · | · | -3.1 | · | ·
COc1ccccc1C(=O)N1CCC(Oc2cccnc2)CC1 | · | · | · | -0.8 | · | ·
NC(=S)N/N=C/c1ccc(C(F)(F)F)cc1 | -2.5% | 23.1µM* | ? | -3.8 | -1.5 | 5.8µM*
CC(=O)c1cccc(NC(=O)CSCc2ccc(Br)cc2)c1 | -0.2% | i | -6.6% | -8.2 | -0.3 | 18.4µM*
CCn1c(=O)cc(SCC(=O)N(C)Cc2ccccc2)c2ccccc21 | -20.7% | i | -7.9% | 1.0 | 3.7 | 4.61µM*
COc1ccc(C2=NOC(C(=O)NCc3cccs3)C2)cc1OC (configuration not stated) | -18.4% | 4.61µM* | ? | -0.9 | -3.1 | 5.17µM*
Cc1cccc(Cn2cc(COC(=O)Nc3ccc(F)cc3)nn2)c1 | · | · | · | -0.3 | · | ·
CCCCNC(=O)C(CC)Sc1nc2sc(C(=O)OC)c(C)c2c(=O)n1N (configuration not stated) | 8.8% | i | -1.1% | 2.6 | -2.2 | 4.61µM*
O=S(=O)(c1ccc(Cl)nc1)N(Cc1ccccc1)Cc1ccccc1 | -1.6% | i | 4.8% | 5.9 | 4.1 | 18.4µM*
Cc1ccc(C)c(NS(=O)(=O)c2ccc(OCC(=O)N3CCCC3)cc2)c1 | -21.7% | i | ? | -0.6 | -6.3 | 20.6µM*
CCOC(=O)N1CCN(CC(=O)Nc2nc3ccccc3s2)CC1 | 3.5% | i | -22.7% | -1.4 | 25.9 | 11.6µM*
O=C1COc2cc(S(=O)(=O)CCC(=O)N3CCN(c4ccccc4F)CC3)c(Cl)cc2N1 | 2.5% | i | -13.9% | -2.8 | · | ?
COc1cccc(-c2noc(C3CCCN(C(=O)CC(C)(C)C)C3)n2)c1 (configuration not stated) | -2.5% | i | 5.8% | -7.9 | 5.0 | i
CCCOc1ccc(C2C(=O)N(C3CCCCCC3)CC(=O)N2C(C)C)cc1OC (configuration not stated) | -0.2% | · | · | 4.2 | · | ·
